Laboratory results reported in the supplement of paper PMC10981050.
Where “and” joins values, the source holds several entries; their conditions need not be identical. Equal values may be shown once. Where a name gives a salt, the structure may show the parent alone.

Columns and labels:
Experiment in all cases: cell viability relative to vehicle control; higher = less cytotoxic
Conditions in all cases: 10 µM
K562 = tested on: K562
Outline: (§1)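 Four leukaemia lines, as CRISPR-edited mutant clones and isogenic wild-type clones, were tested against Selleck bioactive, kinase and epigenetic probe libraries after removal of identity-inconsistent compounds. Cells were exposed to a single 10 µM dose for 48 h, and CellTiter-Glo luminescence was then read. Viability was calculated relative to the on-plate vehicle control.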

MARIMO = tested on: MARIMO
Outline: as §1

MOLM14 = tested on: MOLM14
Outline: as §1

OCI-AML2 = tested on: OCI-AML2
Outline: as §1

Compound	cell viability (K562; SRSF2 genotype: SRSF2 P95H/wt)	cell viability (K562; SRSF2 genotype: SRSF2 wt/wt)	cell viability (MARIMO; SRSF2 genotype: SRSF2 P95H/wt)	cell viability (MARIMO; SRSF2 genotype: SRSF2 wt/wt)	cell viability (MOLM14; SRSF2 genotype: SRSF2 P95H/wt)	cell viability (MOLM14; SRSF2 genotype: SRSF2 wt/wt)	cell viability (OCI-AML2; SRSF2 genotype: P95H/wt)	cell viability (OCI-AML2; SRSF2 genotype: wt/wt)
Cc1ccc(/C=N/NC(=O)c2ccccc2Oc2ccccc2)o1	96.8% and 102%	96.3%	96.3%	105%	102%	98.7%	112%	109%
COc1ccc2cc1Oc1ccc(cc1)C[C@H]1c3cc(c(OC)cc3CCN1C)Oc1c(O)c(OC)cc3c1[C@H](C2)N(C)CC3 [(+)-Fangchinoline]	4.1% and 4.98%	3.92%	12.2%	1.33%	0.71%	0.57%	0.52%	0.71%
C=C1CC23CCC4C(C)(C(=O)OC5OC(CO)C(O)C(O)C5O)CCCC4(C)C2CCC1(OC1OC(CO)C(O)C(OC2OC(CO)C(O)C(O)C2O)C1OC1OC(C)C(O)C(O)C1O)C3 (stereo not drawn) [Rebaudioside C]	101% and 99.8%	106%	108%	111%	106%	103%	112%	101%
COC(=O)c1ccccc1O [Methyl salicylate]	101% and 96.7%	94.8%	99.2%	104%	96.3%	104%	94.3%	102%
O=C(/C=C/c1ccc(O[C@@H]2O[C@H](CO)[C@@H](O)[C@H](O)[C@H]2O)cc1)c1ccc(O)cc1O [Isoliquiritin]	96.8% and 98%	105%	103%	97.6%	69.7%	87.6%	111%	107%
CO[C@]1(CC[C@@H](C)CO[C@@H]2O[C@H](CO)[C@@H](O)[C@H](O)[C@H]2O)O[C@H]2C[C@H]3[C@@H]4CC=C5C[C@@H](O[C@@H]6O[C@H](CO)[C@@H](O[C@@H]7O[C@@H](C)[C@H](O)[C@@H](O)[C@H]7O)[C@H](O)[C@H]6O[C@@H]6O[C@@H](C)[C@H](O)[C@@H](O)[C@H]6O)CC[C@]5(C)[C@H]4CC[C@]3(C)[C@H]2[C@@H]1C [Methylprotodioscin]	0.68% and 0.5%	1.3%	0.54%	0.79%	0.52%	0.56%	0.5%	0.54%
Cn1cc(C2=C(c3cn(CCCSC(=N)N)c4ccccc34)C(=O)NC2=O)c2ccccc21 [Ro 31-8220 Mesylate]	4.21% and 2.6%	3.72%	2.81%	0.92%	0.22%	-0.01%	0.07%	2.11%
C=CCc1cc(OC)c(OC)c(OC)c1 [Elemicin]	106% and 105%	113%	111%	104%	105%	109%	109%	123%
O=C(Oc1cc(S(=O)(=O)c2ccccc2)ccc1[N+](=O)[O-])c1ccc(Cl)cc1	104% and 109%	106%	106%	103%	104%	107%	114%	115%
COc1ccc(-c2cnc3c(-c4cccc5ncccc45)cnn3c2)cc1	98.9% and 100%	92.7%	104%	112%	93%	108%	90.4%	91.5%
CC(O)COCC1OC2OC3C(COCC(C)O)OC(OC4C(COCC(C)O)OC(OC5C(COCC(C)O)OC(OC6C(COCC(C)O)OC(OC7C(COCC(C)O)OC(OC8C(COCC(C)O)OC(OC1C(O)C2O)C(O)C8O)C(O)C7O)C(O)C6O)C(O)C5O)C(O)C4O)C(O)C3O (stereo not drawn)	100% and 108%	109%	105%	112%	106%	108%	108%	95.8%
O=C(O)c1cc(C(=O)O)c(C(=O)N(Cc2cccc(Oc3ccccc3)c2)[C@H]2CCCc3ccccc32)cc1C(=O)O	119% and 108%	113%	102%	103%	105%	101%	106%	105%
CCCCOc1cc(C(=O)NCCN(CC)CC)c2ccccc2n1 [Dibucaine (Cinchocaine) HCl]	94.5% and 84%	85.3%	81.8%	91.5%	86.2%	91.7%	93.2%	86.1%
O=c1ncn2nc(Sc3ccc(F)cc3F)ccc2c1-c1c(Cl)cccc1Cl	84.8% and 86.8%	83.6%	77.9%	84%	82.1%	92.9%	64.1%	68.6%
CO[C@H]1C(=O)[C@]2(C)[C@@H](OC)C[C@H]3OC[C@@]3(OC(C)=O)[C@H]2[C@H](OC(=O)c2ccccc2)[C@]2(O)C[C@H](OC(=O)[C@H](O)[C@@H](NC(=O)OC(C)(C)C)c3ccccc3)C(C)=C1C2(C)C [Cabazitaxel (Jevtana)]	24.8% and 36.9%	36.7%	7.53%	5.43%	8.88%	4.79%	7.39%	16%
N#CN=C(NCCCCCCOc1ccc(Cl)cc1)Nc1ccncc1	26.1% and 17.5%	25.9%	16.8%	26.9%	6.24%	1.39%	6.42%	6.39%
CC(C)n1c(=O)n(C)c2cnc3cc(F)c(-c4ccc(OCCCN5CCCCC5)nc4)cc3c21	71.3% and 72.9%	75.9%	60%	61%	30.9%	32%	32.7%	37%
CNC(=O)Nc1ccc(-c2nc(N3CC4CCC(C3)O4)c3cnn(C4CCC5(CC4)OCCO5)c3n2)cc1	40.7% and 42.8%	34.4%	57.6%	45%	36%	28.1%	29%	28.7%
Cc1onc(-c2ccccc2)c1-c1ccc(S(N)(=O)=O)cc1 [Valdecoxib]	97.6% and 94.6%	95.6%	96.4%	97.6%	90.6%	95.4%	81.8%	88.5%
O=S(=O)(O)CCS [Mesna (Uromitexan, Mesnex)]	107% and 96%	103%	94.2%	110%	104%	100%	92%	104%
Cc1ccc(S(=O)(=O)C=CC#N)cc1	1.6% and 0.48%	0.6%	0.37%	0.39%	0.28%	0.27%	0.28%	0.35%

Compound	cell viability (K562; SRSF2 genotype: SRSF2 P95H/wt)	cell viability (K562; SRSF2 genotype: SRSF2 wt/wt)	cell viability (MARIMO; SRSF2 genotype: SRSF2 P95H/wt)	cell viability (MARIMO; SRSF2 genotype: SRSF2 wt/wt)	cell viability (MOLM14; SRSF2 genotype: SRSF2 P95H/wt)	cell viability (MOLM14; SRSF2 genotype: SRSF2 wt/wt)	cell viability (OCI-AML2; SRSF2 genotype: P95H/wt)	cell viability (OCI-AML2; SRSF2 genotype: wt/wt)
O=C(NOCC1CC1)c1ccc(F)c(F)c1Nc1ccc(I)cc1Cl	74.9% and 78.8%	69.2%	37.4%	35.4%	39.2%	30.4%	39.5%	46.5%
CC(C)(C)C(=O)N1N=CC[C@H]1c1ccccc1	101% and 98.4%	104%	107%	108%	95.5%	103%	97.2%	103%
C[C@H]1[C@H](NC(=O)/C(=N\OC(C)(C)C(=O)O)c2csc(N)n2)C(=O)N1S(=O)(=O)O [Aztreonam (Azactam, Cayston)]	106% and 99.5%	109%	96.8%	112%	103%	108%	98.4%	104%
COc1cc2nc(N3CCN(C(=O)C4COc5ccccc5O4)CC3)nc(N)c2cc1OC (stereo not drawn) [Doxazosin mesylate]	94.7% and 100%	95.9%	105%	101%	92.2%	105%	92.7%	96.5%
CC(C)[C@H](O)C(=O)N[C@@H](C)C(=O)N[C@@H]1C(=O)N(C)CCc2ccccc21	106% and 107%	106%	96%	107%	109%	105%	101%	111%
CC[C@H]1OC(=O)C[C@@H](O)[C@H](C)[C@@H](O[C@@H]2O[C@H](C)[C@@H](O)[C@H](N(C)C)[C@H]2O)[C@@H](CCN2C[C@H](C)C[C@H](C)C2)C[C@@H](C)C(=O)/C=C/C(C)=C/[C@@H]1CO[C@@H]1O[C@H](C)[C@@H](O)[C@@H](OC)[C@H]1OC [Tilmicosin phosphate]	102%	108%	98%	103%	106%	101%	108%	112%
O=C(NCc1ccccc1)c1csc(Nc2ccncn2)n1 [Thiazovivin]	100% and 101%	100%	80.5%	94.7%	37.8%	86.8%	46%	49.5%
N/N=c1\[nH][nH]/c(=N\N)c2ccccc12 [Dihydralazine sulphate]	93.9% and 93.2%	95.5%	95.3%	94.3%	106%	103%	93%	95.4%
O=C(Cn1cnnn1)N[C@@H]1C(=O)N2C(C(=O)O)=C(CSc3nncs3)CS[C@H]12 [Ceftezole sodium]	108% and 99.1%	120%	101%	105%	109%	110%	123%	118%
CCCCc1oc2ccc(NS(C)(=O)=O)cc2c1C(=O)c1ccc(OCCCN(CCCC)CCCC)cc1 [Dronedarone HCl (Multaq)]	0.8% and 0.71%	0.61%	0.56%	0.71%	0.53%	0.6%	0.5%	0.55%
C=C1/C(=C\C=C2/CCC[C@]3(C)[C@@H]([C@H](C)/C=C/[C@H](C)C(C)C)CC[C@@H]23)C[C@@H](O)C[C@@H]1O [Doxercalciferol (Hectorol)]	81.4% and 88.8%	86.5%	69.6%	46.8%	68.5%	70.8%	55.3%	73%
CCN[C@H]1CN(CCCOC)S(=O)(=O)c2sc(S(N)(=O)=O)cc21 [Brinzolamide]	87.4% and 79.5%	85.7%	83.7%	88.2%	83.2%	86.5%	84.2%	90.2%
COc1ccc(-c2oc3cc(O)cc(O)c3c(=O)c2O)cc1 [kaempferide]	108% and 104%	103%	105%	119%	74.6%	98.2%	80.7%	82.7%
O=CCc1ccccc1 [Phenylacetaldehyde]	99.4% and 97.2%	92.8%	97.5%	95.2%	107%	97.2%	99.5%	93.5%
CC(=O)Oc1ccc(C(=C2CCCCC2)c2ccc(OC(C)=O)cc2)cc1 [Cyclofenil]	98% and 94.2%	98.5%	96.8%	95.8%	94.3%	102%	96.8%	96.9%
NCCCC[C@@H]1NC(=O)[C@@H](Cc2ccc(O)cc2)NC(=O)[C@H](CC(=O)O)NC(=O)CNC(=O)[C@H](CCCN=C(N)N)NC1=O [Cyclo(RGDyK)]	93.8% and 88.5%	89.8%	92.8%	96.9%	91.3%	90.9%	94.8%	93.9%
CCCCCOc1ccccc1/C(=C\SC)n1ccnc1 [Neticonazole Hydrochloride]	66.4% and 59.1%	68.9%	45.7%	39%	59.7%	54.8%	25.7%	26%
Cc1ccc(Nc2ncc3c(n2)N(C)C(=O)N(c2cc(NC(=O)c4cccc(C(F)(F)F)c4)ccc2C)C3)cn1	57.3% and 59.5%	43.1%	38.1%	37.4%	17.9%	17.5%	40.8%	35.2%
O=S1(=O)CCN(CN2CCS(=O)(=O)NC2)CN1 [Taurolidine]	98.7% and 105%	108%	104%	111%	103%	105%	123%	97.5%
O=C([O-])c1ccccc1.[Na+] [Sodium benzoate]	86.9% and 85.9%	86.1%	83.9%	90.9%	93%	89.5%	86%	97.5%
